Hits are enriched below; roughly 13% of the tested compounds scored in any of these assays.
JMJD2E inh: qHTS Assay for Inhibitors of Human Jumonji Domain Containing 2E (JMJD2E). Lysine-specific demethylase 4E (Homo sapiens), B2RXH2. JMJD2E catalytic domain, FDH-coupled NADH fluorescence (FDH is formaldehyde dehydrogenase). Potency, µM (series often up to 57.1 µM), without a hit: top-dose activity change, negative = inhibition, usual class: inhibitors. actives 1.6% (n = 230,000); active = well fitted inhibition curve with a large enough effect, not every such curve was filed as active; inconclusive = small, poorly fitted or top-dose-only effect, or another doubt; inactive = no such curve, though single readings can be large or run the other way;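 note: potency is the fitted concentration of half-maximal effect; 0% = wells with enzyme and -100% = buffer wells without enzyme; nearly all actives have a fitted effect of over 50% in size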
Target sequence (B2RXH2 1-337 limits assumed): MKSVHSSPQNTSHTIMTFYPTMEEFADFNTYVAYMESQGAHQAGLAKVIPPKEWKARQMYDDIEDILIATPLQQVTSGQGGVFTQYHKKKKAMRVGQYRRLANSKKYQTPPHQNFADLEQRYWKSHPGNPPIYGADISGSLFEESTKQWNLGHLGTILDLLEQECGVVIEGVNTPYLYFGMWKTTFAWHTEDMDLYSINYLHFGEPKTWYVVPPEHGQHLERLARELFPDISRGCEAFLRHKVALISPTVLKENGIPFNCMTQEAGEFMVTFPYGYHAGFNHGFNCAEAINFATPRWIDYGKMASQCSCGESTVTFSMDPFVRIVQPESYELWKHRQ
ALDH1A1 inh: qHTS Assay for Inhibitors of Aldehyde Dehydrogenase 1 (ALDH1A1). actives 7.3% (n = 220,000). Potency, µM (series often up to 75.3 µM), without a hit: at the top dose activity, negative = inhibition, hits mostly inhibitors. Purified ALDH1A1, NADH fluorescence, propionaldehyde substrate. Aldehyde dehydrogenase 1A1 (Homo sapiens), P00352; active = well fitted inhibition curve with a large enough effect, not every such curve was filed as active; inconclusive = small, poorly fitted or top-dose-only effect, or another doubt; inactive = no such curve, though single readings can be large or run the other way;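 note: potency is the fitted concentration of half-maximal effect; plate controls were no enzyme wells and a reference inhibitor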
Sfp inh: qHTS Assay for Inhibitors of Bacillus subtilis Sfp phosphopantetheinyl transferase (PPTase); actives 3.5% (n = 310,000); Biochemical Sfp PPTase activity, qHTS; Potency, µM, without a hit: largest response in the series, negative = inhibition, usual class: inhibitors;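 note: the enzyme is Sfp with the accession as filed and its product quenches rhodamine fluorescence; potency is the fitted concentration of half-maximal effect; 0% = enzyme reaction without inhibitor and -100% = no enzyme wells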
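Fluorescence-quenching assay with 15 nM Sfp, 5 uM rhodamine-CoA and 12.5 uM BHQ-2-labelled ybbR peptide in pH 7.6 Hepes/MgCl2 buffer. Enzyme was pre-incubated with compound for 15 min at room temperature. Rate was taken from the 30-min fluorescence change (525/598 nm).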
LMNA splice mod: qHTS Assay for Modulators of Lamin A Splicing; HeLa LMNA splicing GFP/RFP minigene ratio, 48 h; Potency, µM (titrated, usually from 46.1 µM), for the others: at the highest dose ratio change, negative = inhibition, actives largely listed as inhibitors; actives 0.01% (n = 200,000); AID 1487, 2009; active = well fitted inhibition curve with a large enough effect in the signal ratio, with a control signal flat, not every such curve was filed as active; inconclusive = small, poorly fitted or top-dose-only effect, or effect the other way, or a change in a side signal; the % refers to the signal ratio; note: potency is the fitted concentration of half-maximal effect; % is set by controls: 0 for no effect and ±100 for the full control effect
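Read-out is the ratio of GFP to DsRed2 object intensity, acquired by 488 nm laser-scanning cytometry on HeLa lamin A-EGFP minigene reporter cells. Compound incubation 48 hrs at 37 °C in Opti-MEM with 2% FBS; DMSO 0.5% final.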
miR-21 act: qHTS Assay for Modulators of miRNAs and/orActivators of miR-21. Potency, µM (highest dose often 38.3 µM), inactives show top-dose activity change, positive = activation, hits mostly activators. HeLa miR-21 FLuc reporter, luciferase, 48 h. AID 2288, 2010. 340,000 tested, under 10 active;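 note: % of control where 0% means no effect; miR-21 action dims this reporter so a rising signal means less miR-21 action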
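Using DMEM plus 10% FBS, HeLa miR-21-FLuc cells are incubated with test compounds (final up to about 40uM) for 48 hours; firefly luciferase signal is then imaged following reagent-mediated lysis.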
G9a inh: qHTS Assay for Inhibitors of Histone Lysine Methyltransferase G9a. AID 504332, 2011. Potency, µM (top dose mostly 102 µM), inactives show at the highest dose activity, negative = inhibition, hits mostly inhibitors. Histone-lysine N-methyltransferase EHMT2 (Homo sapiens), Q96KQ7. G9a H3K9 monomethylation, AlphaScreen, 2 h. actives 8.8% (n = 350,000); note: potency is the fitted concentration of half-maximal effect; % is set by controls: 0 for no effect and ±100 for the full control effect; nearly all actives have a fitted effect of over 75% in size
Target sequence (Q96KQ7 913-1193 limits assumed): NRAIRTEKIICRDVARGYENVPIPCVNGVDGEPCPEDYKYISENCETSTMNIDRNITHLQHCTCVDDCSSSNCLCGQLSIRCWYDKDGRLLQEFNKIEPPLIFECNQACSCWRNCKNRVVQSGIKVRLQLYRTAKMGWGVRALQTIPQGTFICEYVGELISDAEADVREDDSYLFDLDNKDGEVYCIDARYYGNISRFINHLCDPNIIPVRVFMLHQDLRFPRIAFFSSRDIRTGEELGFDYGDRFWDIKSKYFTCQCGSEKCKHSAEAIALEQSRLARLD
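AlphaScreen read-out: biotin-H3K9 peptide (500 nM) methylation by 20 nM enzyme with 20 uM SAM, 2 h at room temperature after 15 min compound preincubation; anti-monomethyl H3K9 antibody plus donor/acceptor beads, 10 min dark.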
* = called active by the depositor; [ ] = remark or other dose. Unless noted, calls come from the whole dose curve; as a rule, active = well fitted curve in the direction sought with a large enough effect; inconclusive = small, poorly fitted or top-dose-only effect, or another doubt; inactive = no such curve, though single readings can be large; an effect the other way counts as inactive or inconclusive.

For COc1cc(OC)c(NC(=O)N2CCc3cc(S(=O)(=O)N4CCC(C)CC4)ccc32)cc1Cl the results were miR-21 act -5% and G9a inh -1%[59 µM].
Screening O=C1c2ccccc2NC(c2cn[nH]c2-c2ccc(Cl)cc2)N1O (stereo unspecified) returned JMJD2E inh inconclusive, ALDH1A1 inh 10%, Sfp inh -3%, LMNA splice mod inconclusive, miR-21 act 12% and G9a inh 28µM*.
Screening C(=C\c1ccco1)/c1ccc2ccccc2n1 returned JMJD2E inh inconclusive, Sfp inh 50µM* and miR-21 act -65%.
`Cc1ccc(C)c(N2CC(C(=O)Nc3cc(C)on3)CC2=O)c1` (stereo unspecified) gave Sfp inh 8%, miR-21 act 0% and G9a inh 6%.
`O=C(NNc1ccc(-c2csnn2)cc1)c1cc(Cl)cc(Cl)c1` gave JMJD2E inh -25%, Sfp inh -11% and miR-21 act 18%.
COc1ccccc1CC(=O)NCc1ccc2c(c1)OCO2 was read as JMJD2E inh -28%, ALDH1A1 inh inconclusive, Sfp inh 18%, LMNA splice mod 8%, miR-21 act -27% and G9a inh -12%[12.7 µM].
COc1ccc(C(=O)C2CCCN(C(=O)c3ccc(F)cc3)C2)cc1OC (stereo unspecified) was read as Sfp inh 9%, miR-21 act 4% and G9a inh 94%.
O=[N+]([O-])c1ccc(Cl)c2c1C1C=CCC1C(c1ccccn1)N2 (stereo unspecified) was read as JMJD2E inh -21%, ALDH1A1 inh inconclusive, Sfp inh 28µM*, LMNA splice mod 10%[46 µM], miR-21 act 0% and G9a inh 20µM*.
`O=C(C1=C[C@H](c2csc3ccccc23)C[C@H](OCc2ccc(CO)cc2)O1)N1CCN(Cc2ccccc2)CC1` gave JMJD2E inh inconclusive, ALDH1A1 inh inconclusive, Sfp inh 15%, miR-21 act 13% and G9a inh -4%[12.7 µM].
For COc1ccc(CNC(=O)c2ccc3c(c2)NC(=O)C(CS(=O)(=O)Cc2ccccc2Cl)N3)cc1 (stereo unspecified) the results were LMNA splice mod -16%[46 µM], miR-21 act -1% and G9a inh 11µM*.
`CCS(=O)(=O)c1nc(NC(C)=O)n[nH]1` gave JMJD2E inh inconclusive, ALDH1A1 inh 5%, Sfp inh -10%, LMNA splice mod 10%, miR-21 act 0% and G9a inh 5.6µM*.
For CC(C)(C)NS(=O)(=O)c1ccc2[nH]c3c(c2c1)CCCCC3 the results were Sfp inh 7%, miR-21 act 11% and G9a inh 71µM*.
CC(=O)Nc1cccc(NC(=O)Cn2cnc3c(oc4ccccc43)c2=O)c1 was read as LMNA splice mod inconclusive, miR-21 act -2% and G9a inh -17%[59 µM].
`Cc1ccccc1NC(=O)c1ccc(F)c(S(=O)(=O)N(C)C2CCCCC2)c1` gave LMNA splice mod inconclusive, miR-21 act -2% and G9a inh 7%[59 µM].
COc1ccc(Cl)cc1NC(=O)CN(C)S(=O)(=O)c1ccc(Br)s1 was read as miR-21 act -5% and G9a inh -35%[59 µM].
Screening CCOc1ccc2nc(SCC(=O)N(CCOC)c3c(N)n(Cc4ccccc4)c(=O)[nH]c3=O)[nH]c2c1 returned G9a inh 10µM*.
`CCOc1cc(/C=N/Nc2nn3cnnc3c3ccccc23)ccc1O` gave JMJD2E inh 12%, Sfp inh inconclusive, miR-21 act -17% and G9a inh -29%.
For Cc1occc1-c1nnc(SCC(=O)NC2CCCCC2C)o1 (stereo unspecified) the results were G9a inh -51%.
For CCc1ccc(N(C)S(=O)(=O)c2ccc3[nH]cc(C(=O)NCCN4CCOCC4)c(=O)c3c2)cc1 the results were JMJD2E inh -20%, ALDH1A1 inh 22µM*, Sfp inh 3%, LMNA splice mod -11%, miR-21 act -6% and G9a inh -49%.
For CN(CC(=O)Nc1ccc(SC(F)F)cc1)C1CCCCC1 the results were JMJD2E inh -8%, ALDH1A1 inh inconclusive, Sfp inh 0%, miR-21 act 0% and G9a inh 79µM*.
For COc1ccc(N2CCN(C(=O)Cc3ccc(Cl)cc3)CC2)cc1 the results were Sfp inh -2%, miR-21 act 0% and G9a inh 50µM*.
For OCCN1CCN(CC/C=C2/c3ccccc3Sc3ccc(Cl)cc32)CC1 the results were G9a inh 16µM*.
COc1ccccc1N1CCN(CC(=O)Nc2ccc(CN3CCCCC3)cc2)CC1 was read as JMJD2E inh inconclusive, ALDH1A1 inh -13%, Sfp inh inconclusive, LMNA splice mod 4%, miR-21 act -2% and G9a inh 10µM*.
Screening CC(=O)c1nnn(-c2ccc(C)cc2Cl)c1C returned miR-21 act 1% and G9a inh 6%[59 µM].
CCN(Cc1ccccc1)C(=O)CSc1ccccc1C(=O)O was read as JMJD2E inh -4%, ALDH1A1 inh inconclusive, Sfp inh 3%, miR-21 act 6% and G9a inh 1%.
For Cc1c(N)cccc1-c1nc2ccccc2[nH]1 the results were JMJD2E inh 3%, ALDH1A1 inh -4%, Sfp inh 2%, LMNA splice mod -12%, miR-21 act -16% and G9a inh 7%[59 µM].
For CCOC(=O)C1=C(c2ccccc2)NC(N)=NC1c1ccc(OCc2ccc(C(=O)OC)cc2)cc1 (stereo unspecified) the results were JMJD2E inh 7%, Sfp inh 79µM* and miR-21 act inconclusive.
For COc1ccc(CC(=O)NNC(=S)Nc2ccccc2)cc1Br the results were JMJD2E inh 10%, ALDH1A1 inh inconclusive, Sfp inh 8%, LMNA splice mod inconclusive, miR-21 act -6% and G9a inh inconclusive.
Screening O=C(O)c1ccc(NS(=O)(=O)Cc2ccccc2)cc1 returned ALDH1A1 inh -3%[13.5 µM].
